Screens from PubChem.
Mdm2 MdmX PPI: human Mdm2/MdmX binding inhibition; O15151+Q00987; SaOS-2 split-luciferase Mdm2/MdmX complementation, luminescence; inhibition, % at 8 µM; 3% of 330,000 active; AID 485346;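 active = inhibition of at least 50% at 8 µM in the primary screen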
Target sequence (O15151 whole entry, looked up): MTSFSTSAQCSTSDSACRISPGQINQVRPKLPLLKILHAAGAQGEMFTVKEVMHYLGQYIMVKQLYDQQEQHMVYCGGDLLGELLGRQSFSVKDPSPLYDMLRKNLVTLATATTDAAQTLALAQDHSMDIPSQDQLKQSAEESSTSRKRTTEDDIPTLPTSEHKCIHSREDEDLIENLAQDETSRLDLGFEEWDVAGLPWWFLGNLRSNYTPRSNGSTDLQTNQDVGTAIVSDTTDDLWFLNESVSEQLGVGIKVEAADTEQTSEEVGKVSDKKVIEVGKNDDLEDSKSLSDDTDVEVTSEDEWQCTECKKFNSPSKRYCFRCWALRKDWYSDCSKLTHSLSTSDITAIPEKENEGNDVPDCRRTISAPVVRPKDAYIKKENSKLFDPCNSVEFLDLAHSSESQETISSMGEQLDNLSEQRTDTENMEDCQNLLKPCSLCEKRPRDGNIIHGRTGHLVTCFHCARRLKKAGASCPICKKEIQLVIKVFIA
Target sequence (Q00987 whole entry, looked up): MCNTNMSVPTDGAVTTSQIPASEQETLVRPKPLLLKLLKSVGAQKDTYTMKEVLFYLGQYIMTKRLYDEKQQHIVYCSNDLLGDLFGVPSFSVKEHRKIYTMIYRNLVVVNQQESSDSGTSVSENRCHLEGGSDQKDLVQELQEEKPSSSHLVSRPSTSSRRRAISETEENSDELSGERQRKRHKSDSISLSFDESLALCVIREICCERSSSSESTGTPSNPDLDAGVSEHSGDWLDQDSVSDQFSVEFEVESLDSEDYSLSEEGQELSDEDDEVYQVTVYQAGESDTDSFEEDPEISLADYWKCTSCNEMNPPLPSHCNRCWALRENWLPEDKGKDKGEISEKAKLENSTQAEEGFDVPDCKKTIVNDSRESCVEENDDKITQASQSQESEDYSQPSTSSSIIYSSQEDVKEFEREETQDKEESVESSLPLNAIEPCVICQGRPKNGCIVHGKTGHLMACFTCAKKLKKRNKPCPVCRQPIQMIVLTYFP
NR3A LBD binder: modulators (binders) of human NR3A ligand-binding domain; NR3A LBD differential scanning fluorimetry, Tm shift; 0% = protein alone, 100% = glycine-bound protein; Tm shift relative to glycine control, % at 25 µM; 2.5% of 340,000 active; AID 1259313;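 active = melting temperature shift of at least 10% of the positive control shift, at one fixed dose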
Beta apoptosis: blocks beta cell apoptosis. 0.8% of 300,000 active. AID 435005. protection from apoptosis, % (test concentration not listed). INS-1E cytokine-induced death, ATP luminescence, 48 h; percent of positive-control rescue, neutral wells zero;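 active = Every replicate reaches about 75%, or at least half do and their mean reaches it too, limit read from the data; inconclusive = At least half of replicates reach the limit but their mean does not; inactive = Under half of replicates reach the limit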;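 also: higher means more ATP so stronger rescue from cytokine killing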
CSC inhib: blocks cancer stem cells; inhibition, % at 7.5 µM; cancer stem cell-like cells viability, luminescence; 1.1% of 300,000 active; in the data active = inhibition above about 75%; inconclusive = no clear call, values can overlap the other calls; tested in HMLE shEcad cells
MPTP inh: inhibitors of mitochondrial permeability transition pore; 1.4% of 360,000 active; AID 602449; isolated mouse mitochondria, Ca2+ swelling absorbance, 30 min; inhibition, % at 10 µM;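 active = inhibition of 50% or more, scaled per plate between neutral and stimulator controls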
SKKanGAS inh: blocks kanamycin growth of S. pyogenes SKKanGAS strain | BacTiter-Glo, 6 h | inhibition, % at 7.5 µM | 1.3% of 300,000 active | AID 1662;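 active = mean replicate score, as percent of positive control median, at least 50; inconclusive = mean below 50 but one replicate at or above 50; inactive = mean and every replicate below 50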;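 also: strain carries kanamycin resistance gene driven by streptokinase promoter and grows in 40 µg/ml kanamycin; loss of luminescence reflects streptokinase promoter inhibition or plain growth inhibition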
Large screens that a line does not name were inactive. The list is not random: actives were taken first. Their share in the collection is about 6.9%.

CS(=O)(=O)Nc1ccc(S(=O)(=O)N2CCCCCC2)cc1	none
CCOC(=O)C1Oc2ccccc2C(c2cccc3ccccc23)=C1C(=O)OC (configuration not stated)	none (no result: Beta apoptosis, CSC inhib, SKKanGAS inh)
CCCCCn1c(CN2CCN(c3cc(Cl)ccc3C)CC2)nc2c1c(=O)[nH]c(=O)n2C	NR3A LBD binder 24, CSC inhib 112, SKKanGAS inh 86
CC1CN(c2ccccn2)C(C)CN1C(=S)Nc1ccccc1 (configuration not stated)	none (no result: Mdm2 MdmX PPI, Beta apoptosis, CSC inhib, SKKanGAS inh)
Cn1nnnc1Sc1ncnc2scc(-c3ccccc3C(F)(F)F)c12	none (no result: SKKanGAS inh)
CC(=O)Nc1cc(-c2ccc(CO)cc2)cn2c(-c3ccc(F)c(Cl)c3)cnc12	none (no result: Mdm2 MdmX PPI, NR3A LBD binder, Beta apoptosis, CSC inhib, SKKanGAS inh)
Fc1ccccc1CNc1ccc(Cl)c(Cl)c1	SKKanGAS inh 56
COc1ccc(-c2nc3ccccc3c(=O)n2O)cc1	NR3A LBD binder 32
O=S(=O)(O)c1ccc(N=Nc2ccccc2)cc1	none
CCN(CC(=O)Nc1c(F)cccc1F)C(=O)CNC(=O)c1cccc(C)c1	none
N#C/C(=C/c1ccc(N2CCCCC2)cc1)c1cccc(F)c1	NR3A LBD binder 12 (no result: CSC inhib)
CCCCOc1cc(NCc2ccccc2)c2ncn(C(C)C)c2c1	Beta apoptosis 80 (no result: CSC inhib, SKKanGAS inh)
Cn1c(SCC(=O)Nc2cccc(F)c2)nnc1-c1cc2ccccc2o1	NR3A LBD binder 11 (no result: CSC inhib)
CCOc1ccc(NC(=O)Nc2ccc(NC(C)=O)cc2)cc1	NR3A LBD binder 22
O=[N+]([O-])c1cccc(-c2csc(Nc3ccccc3)n2)c1	NR3A LBD binder 30, CSC inhib 94 (no result: SKKanGAS inh)
CC(=O)C1=C(C)NC(SCC(=O)Nc2nc3ccccc3s2)=C(C#N)C1c1ccc(Cl)cc1 (configuration not stated)	NR3A LBD binder 12
COc1ccc(C(=O)N2CCN(c3ncccn3)CC2)cc1[N+](=O)[O-]	none (no result: Beta apoptosis)
Cc1nc(NC(=O)COC(=O)C2CC2C)c(Cl)cc1Cl (configuration not stated)	none (no result: SKKanGAS inh)
CCc1ccccc1NS(=O)(=O)c1ccc2[nH]cc(C(=O)NC3CCCC3)c(=O)c2c1	NR3A LBD binder 11
O=C1CC(=O)NC(SCC(=O)Nc2ccccc2[N+](=O)[O-])=N1	none
Cc1ccc(C(=O)CN2C(=O)C(=O)N(Cc3ccccc3)C2=O)cc1	NR3A LBD binder 18
Cc1cc(C(=O)NC2CC(C)(C)Cc3c2cnn3-c2cccc(F)c2)nn1C (configuration not stated)	NR3A LBD binder 12 (no result: Beta apoptosis)
COc1ccc(CC(=O)N2CCC(n3nccc3NC(=O)C3CCOC3)CC2)cc1 (configuration not stated)	none
Cc1ccc(-c2nc3ncccc3o2)cc1NC(=O)COc1ccccc1	none
O=C(COC(=O)c1cccc(NS(=O)(=O)c2ccc(F)c(F)c2)c1)NC(=O)NC1CCCCC1	NR3A LBD binder 23
CC1(c2nc3ccccc3[nH]2)CCC(=O)N1Cc1ccc(F)cc1 (configuration not stated)	none (no result: Mdm2 MdmX PPI, NR3A LBD binder, Beta apoptosis, CSC inhib, SKKanGAS inh)
COc1ccc(O)c(C(=O)c2cnc3nc4ccccc4n3c2)c1	Beta apoptosis 83 (no result: Mdm2 MdmX PPI)
O=C(COC(=O)CNC(=O)c1ccc(Cl)c([N+](=O)[O-])c1)NCC1CCCO1 (configuration not stated)	none (no result: SKKanGAS inh)
COC(=O)C1OC(OC2CC[C@]3(C)C(CC[C@@]4(C)[C@@H]3CC=C3[C@@H]5CC(C)(C)CC[C@]5(C(=O)OC5OC(CO)C(O)C(O)C5O)CC[C@]34C)C2(C)C)C(O)C(O)C1O[C@H]1OCC(O)C(O)C1O (some centres not stated)	NR3A LBD binder 15 (no result: SKKanGAS inh)
CCc1ccc(NC(=O)C2CCN(S(=O)(=O)c3ccc4c(c3)CC(C)N4C(C)=O)CC2)cc1 (configuration not stated)	none
C=CCc1cc(C)ccc1OCCOCCN1CCN(C)CC1	none
CC(C)c1nc2sc3ccccc3c(=O)c2c(=O)n1Cc1ccccc1	CSC inhib 77
COc1ccc(C=NOCC(=O)OCC(=O)Nc2ccc(OC)cc2)cc1	NR3A LBD binder 42 (no result: SKKanGAS inh)
Cc1cccc(OCCN2CSC(=S)N(C)C2)c1	none
Cc1ccc(NC(=O)CN(C)C(=O)c2cccnc2Nc2cccc(C(F)(F)F)c2)cc1	NR3A LBD binder 16
CC(C)(C)c1ccccc1NC(=O)CN1C(=O)NC2(CCCCCC2)C1=O	none (no result: CSC inhib, SKKanGAS inh)
Cc1nn2c(COc3ccc(NC(=O)c4ccccc4)cc3)nnc2c2ccccc12	SKKanGAS inh 94
COc1cc([N+](=O)[O-])ccc1N=Nc1c(N)[nH]n(-c2ccccc2)c1=O	none
CCCC(O)(CCC)C(=O)NN1CCCCC1	NR3A LBD binder 27
CCc1ccc2oc(C(=O)NC3CCS(=O)(=O)C3)cc(=O)c2c1 (configuration not stated)	none (no result: Beta apoptosis, CSC inhib)
COc1ccccc1C(CNC(=O)c1cccc(S(=O)(=O)Nc2ccc(C)cc2)c1)N(C)C (configuration not stated)	none
Cc1ccc(C(=O)CC(=O)c2ccccc2C)c(O)c1	SKKanGAS inh 97
Cc1[nH]c2ccccc2c1N=Nc1ccccc1F	NR3A LBD binder 13
O=C1/C(=C/c2cccnc2)SC(=S)N1CCc1ccccc1	none
CCC1CCc2c(sc(NC(=O)CSc3nc(-c4ccco4)cc(C(F)(F)F)n3)c2C#N)C1 (configuration not stated)	NR3A LBD binder 12
CCCc1nc2ccc(C(=O)OC)cn2c1Cc1cccc(F)c1	none (no result: Mdm2 MdmX PPI, NR3A LBD binder, Beta apoptosis, CSC inhib, SKKanGAS inh)
CCC(=O)Nc1nnc(SCC(=O)Nc2ccc3c(c2)OCCO3)s1	none (no result: Beta apoptosis, CSC inhib)
CN(CCc1ccccc1)C(=O)c1ccc(NC(=O)Cc2cccc(NC(=O)C3CCN(S(=O)(=O)c4cccc([N+](=O)[O-])c4)CC3)c2)cc1	NR3A LBD binder 10 (no result: Mdm2 MdmX PPI, Beta apoptosis, CSC inhib, SKKanGAS inh)
COc1ccccc1-c1sc2cc3c(cc2c1-c1ccc(OCCN2CCOCC2)cc1)OCO3	none (no result: Beta apoptosis, CSC inhib, SKKanGAS inh)
O=C(N/N=C/c1cccc(Cl)c1)C1CCCC1	none
O=C(/C=C/c1ccccc1)Nc1cccc(C(=O)NCCCc2ccccc2)c1	NR3A LBD binder 27 (no result: Mdm2 MdmX PPI, Beta apoptosis, CSC inhib, SKKanGAS inh)
Cc1ccc2c(CC(=O)Nc3ccc(F)c(S(=O)(=O)N4CCOCC4)c3)coc2c1	none (no result: CSC inhib, SKKanGAS inh)
CC(Nc1nc(-c2ccc(F)cc2)cs1)c1nc2cc(Cl)c(Cl)cc2n1CCOCCO (configuration not stated)	none
CC(=O)CCn1cnc([N+](=O)[O-])n1	none
O=C(Nc1ccc(F)cc1)c1nsc(Cl)c1Cl	none
Cc1ccc(C(=O)N2CCOCC2)cc1S(=O)(=O)N1CCCC1	NR3A LBD binder 11
Cc1cc(Br)c(NC(=O)c2c(-c3c(Cl)cccc3Cl)noc2C)c(Br)c1	NR3A LBD binder 11.8
CC(C)(C)c1ccc(N2C(=O)CSC2c2cccnc2)cc1 (configuration not stated)	none
CC(C(=O)OCC(=O)Nc1cccc(S(=O)(=O)N(C)C)c1)N1C(=O)c2ccccc2C1=O (configuration not stated)	none
Fc1cccc(/C=N/Nc2ccccn2)c1	NR3A LBD binder 13
Cc1cccc(OCC(=O)Nc2ccc(NC(=O)c3ccccc3)cc2)c1	NR3A LBD binder 12
COc1ccc(OC)c(NC(=O)Nc2ccc3[nH]ccc3c2)c1	NR3A LBD binder 11
CC(C)C(C)NC(=O)COc1ccc(-c2ccccc2)cc1 (configuration not stated)	none
CCOc1ccc2nc(NS(=O)(=O)c3ccc4c(c3)n(C)c(=O)n4C)sc2c1	NR3A LBD binder 29
Clc1ccc2nnnc(-c3ccccc3)c2c1	Beta apoptosis 99, CSC inhib 99 (no result: Mdm2 MdmX PPI)
